High-throughput results: PubChem BioAssay, several laboratories
hcDAF12 agonist: activates DAF-12 receptor from parasite H. contortus. HEK293 hcDAF-12 lit1-tk-luc reporter, luminescence; 0% DMSO, 100% Δ7-dafachronic acid. activation, % at 6.8 µM. actives 1.4% (n = 370,000). AID 652067;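 active = activation above the mean of all tested compounds plus 3 SD, cut at about 5.5% in these data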
ssDAF-12 act: activates DAF-12 receptor from parasite S. stercoralis. HEK293 ssDAF-12/GRIP1 lit1-tk-luc reporter, luminescence; % of 3 µM dafachronic acid response. activation, % at 6.8 µM. actives 1% (n = 370,000);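 active = activation above the mean over all tested compounds plus 3 SD, cut at about 0.9% in these data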
Rev-erbA mod: modulators of human Rev-erb alpha DNA binding | P20393 | AID 1259318 | activity, % at 10 µM | actives 0.79% (n = 370,000) | Rev-erbα–FITC-DNA binding, fluorescence polarization, 90 min;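 active = activity above about 14%, limit read from the data; passing the limit was not always enough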
DAX1 inh-1: inhibits human nuclear receptor DAX1 | P51843 | HEK293 Gal4-DAX1 luciferase reporter, luminescence | inhibition, % at 6.75 µM | actives 0.99% (n = 340,000) | AID 504766;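 active = inhibition above the mean over all tested compounds plus 3 SD, cut at about 4.2% in these data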;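 also: inhibition shows as a rise in luminescence from relieved DAX1 repression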
Target sequence (P51843 207-470 limits assumed): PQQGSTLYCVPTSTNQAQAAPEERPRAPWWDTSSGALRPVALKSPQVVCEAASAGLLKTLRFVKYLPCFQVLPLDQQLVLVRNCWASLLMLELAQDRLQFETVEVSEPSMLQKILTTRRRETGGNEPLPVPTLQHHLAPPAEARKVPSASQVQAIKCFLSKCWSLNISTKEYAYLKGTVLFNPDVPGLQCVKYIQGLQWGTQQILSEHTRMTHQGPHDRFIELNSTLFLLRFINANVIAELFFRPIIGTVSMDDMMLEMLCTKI
hgDAF12 agonist: hgDAF-12 agonism, primary luciferase screen; activation, % at 6.8 µM; HEK293 GAL4-hgDAF12 UAS-luciferase reporter, agonist luminescence; normalized to butyrate control; actives 1.8% (n = 370,000);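 active = activation above a cutoff set at the mean of all screened compounds plus 3 SD, cut at about 10% in these data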
DAX1 inh-2: inhibitors of DAX1 repression of SF-1 activated StAR promoter. AID 652010. inhibition, % at 6.8 µM. HEK293T StAR-luciferase reporter, SF-1/DAX-1 repression relief. actives 1.1% (n = 370,000);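 active = inhibition above the mean over all tested compounds plus 3 SD, cut at about 3.6% in these data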;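 also: higher inhibition means more luminescence from relief of DAX-1 repression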
DAX1 inh confirm: confirmation of human DAX1 (NR0B1) inhibitors; shares compounds with DAX1 inh-2; actives 87% (n = 2,400); inhibition, % at 6.8 µM; HEK293T StAR-promoter luciferase reporter, SF-1/DAX-1 repression;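 active = inhibition above the average of every tested compound plus 3 SD, cut at about 3.8% in these data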;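 also: active compounds raise luminescence by relieving repression of the StAR reporter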
SF1 AF2mut Luc: counter-screen for DAX1 inhibitors: nonselective inhibitors with SF-1 AF2 mutant; shares compounds with DAX1 inh-2; HEK293 StAR-luciferase, luminescence; inhibition, % at 6.8 µM; actives 78% (n = 2,400); AID 652136;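 active = inhibition above the mean of all tested compounds plus 3 SD, cut at about 3% in these data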
LXR ag: counter-screen for hcDAF-12 agonists: agonists of human LXR-beta | shares compounds with hcDAF12 agonist | HEK293 Gal4-LXR tk-luc reporter, luminescence, 24 h; normalized: DMSO 0%, positive control 100% | activation, % at 6.8 µM | 3,400 tested, under 10 active;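 active = mean percent activation of the reporter above a cutoff set as the average over tested compounds plus their standard deviation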
Target sequence (P55055 whole entry, looked up, the tested form may be a part): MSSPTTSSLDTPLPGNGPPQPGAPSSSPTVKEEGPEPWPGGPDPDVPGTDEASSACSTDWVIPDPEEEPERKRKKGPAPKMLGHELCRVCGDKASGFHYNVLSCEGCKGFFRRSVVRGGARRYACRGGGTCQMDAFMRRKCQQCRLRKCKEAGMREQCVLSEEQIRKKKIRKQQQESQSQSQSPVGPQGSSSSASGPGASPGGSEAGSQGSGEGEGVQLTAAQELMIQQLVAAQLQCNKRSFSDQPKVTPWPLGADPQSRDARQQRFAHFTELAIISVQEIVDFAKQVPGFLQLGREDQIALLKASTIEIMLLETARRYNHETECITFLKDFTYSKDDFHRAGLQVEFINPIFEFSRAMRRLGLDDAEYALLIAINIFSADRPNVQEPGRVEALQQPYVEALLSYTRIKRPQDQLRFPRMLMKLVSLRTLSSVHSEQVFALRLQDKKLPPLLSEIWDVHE
hcDAF12 ag: confirmation of H. contortus DAF-12 agonists; actives 61% (n = 3,400); activation, % at 6.8 µM; HEK293 hcDAF-12 lit1-tk-luc reporter, luminescence; % of Δ7-dafachronic acid response; shares compounds with hcDAF12 agonist; AID 743032;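 active = mean activation across triplicate tests above the threshold derived from the earlier primary screen, cut at about 5.5% in these data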
hgDAF12 ag: confirmation of H. glycines DAF-12 agonists. actives 80% (n = 3,300). activation, % at 6.8 µM. HEK293 GAL4-hgDAF12 luciferase reporter, agonist mode; percent of butyrate response. shares compounds with hgDAF12 agonist;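 active = mean activation over triplicate wells above the hit cutoff derived from the earlier primary screen, cut at about 11% in these data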
LXR ag 2: activates human LXR-beta, counter-screen for DAF-12 agonists; shares compounds with hgDAF12 agonist; HEK293 Gal4-LXR luciferase reporter, 24 h; 3,300 tested, under 10 active; AID 743051; activation, % at 6.8 µM;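 active = mean activation of the triplicate above a set limit carried over from the primary screen, none filed active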
Numbers stand for hits. This is a sample that favours compounds with a hit; in the whole collection about 4.8% have one here.

How did O=[N+]([O-])c1ccccc1OCCCn1cnc2ccccc21 do in these assays?
hcDAF12 agonist: inactive; ssDAF-12 act: inactive; Rev-erbA mod: inactive; DAX1 inh-1: inactive; hgDAF12 agonist: 17.4; DAX1 inh-2: 5.5; DAX1 inh confirm: 7.2; SF1 AF2mut Luc: 4.3; hgDAF12 ag: 15.8; LXR ag 2: inactive

How did C[C@H]1[C@@H](OC(=O)Nc2cccc(Cl)c2)CC[C@@]23CCCN2C(=O)CCC[C@@H]13 do in these assays?
hcDAF12 agonist: inactive; ssDAF-12 act: inactive; Rev-erbA mod: inactive; hgDAF12 agonist: inactive

How did CC(C)Nc1ncnc2c1cnn2-c1ccc(Cl)cc1 do in these assays?
hcDAF12 agonist: inactive; ssDAF-12 act: inactive; Rev-erbA mod: inactive; DAX1 inh-1: inactive; hgDAF12 agonist: 16.2; DAX1 inh-2: 4.8; DAX1 inh confirm: 11.0; SF1 AF2mut Luc: inactive; hgDAF12 ag: inactive; LXR ag 2: inactive

How did c1ccc(N2CCN(c3nc4cc5c(cc4s3)OCO5)CC2)cc1 do in these assays?
hcDAF12 agonist: inactive; ssDAF-12 act: inactive; Rev-erbA mod: inactive; DAX1 inh-1: inactive; hgDAF12 agonist: inactive; DAX1 inh-2: inactive

What do the screens show for `Cc1cccc2cc(/C=N/Nc3ccc(C(=O)O)cc3)c(Cl)nc12`?
hcDAF12 agonist: 6.0; ssDAF-12 act: inactive; Rev-erbA mod: inactive; DAX1 inh-1: inactive; hgDAF12 agonist: 19; DAX1 inh-2: 8.9; DAX1 inh confirm: 37; SF1 AF2mut Luc: 15; hgDAF12 ag: 25; LXR ag 2: inactive

What do the screens show for `Cc1cc(Nc2ccccc2)nc(-c2ccccc2O)n1`?
hcDAF12 agonist: inactive; ssDAF-12 act: inactive; Rev-erbA mod: inactive; DAX1 inh-1: inactive; hgDAF12 agonist: inactive; DAX1 inh-2: inactive

Results for CC(=O)N(Cc1ccccc1)c1nccs1 ?
hcDAF12 agonist: inactive; ssDAF-12 act: inactive; Rev-erbA mod: inactive; hgDAF12 agonist: inactive; DAX1 inh-2: inactive

How did Cc1ccc(C(=O)C2CCN(CC(=O)N3CCCC3)CC2)cc1 do in these assays?
hcDAF12 agonist: inactive; ssDAF-12 act: inactive; Rev-erbA mod: inactive; hgDAF12 agonist: inactive; DAX1 inh-2: inactive

Results for c1ccc(Nc2nc(-c3cccnc3)cs2)nc1 ?
hcDAF12 agonist: 10.4; ssDAF-12 act: inactive; Rev-erbA mod: inactive; DAX1 inh-1: inactive; hgDAF12 agonist: 17.9; DAX1 inh-2: 5.8; DAX1 inh confirm: 7.5; SF1 AF2mut Luc: 6.3; LXR ag: inactive; hcDAF12 ag: 8.1; hgDAF12 ag: 20.2; LXR ag 2: inactive

Results for Cc1ccc(O)c(-c2cc(C(=O)Nc3cccnc3)[nH]n2)c1 ?
hcDAF12 agonist: inactive; ssDAF-12 act: inactive; Rev-erbA mod: inactive; DAX1 inh-1: 7.0; hgDAF12 agonist: 18.8; DAX1 inh-2: 4.8; DAX1 inh confirm: 12.8; SF1 AF2mut Luc: 6.2; hgDAF12 ag: 13.2; LXR ag 2: inactive

What do the screens show for `COC(=O)C1=C(C)N(C)C(=NCc2cccc(C(F)(F)F)c2)NC1c1ccccc1` (stereo not given)?
hcDAF12 agonist: inactive; ssDAF-12 act: inactive; Rev-erbA mod: inactive; hgDAF12 agonist: inactive; DAX1 inh-2: inactive

How did COc1ccc(/C=C2\SC(=O)N(CCNC(=O)C3CC4C=CC3C4)C2=O)cc1 (stereo not given) do in these assays?
hcDAF12 agonist: inactive; ssDAF-12 act: inactive; Rev-erbA mod: inactive; DAX1 inh-1: inactive; hgDAF12 agonist: 21; DAX1 inh-2: 5.5; DAX1 inh confirm: 8.6; SF1 AF2mut Luc: 4.3; hgDAF12 ag: 23; LXR ag 2: inactive

Results for Nc1ccc2ccc(O)cc2c1 ?
hcDAF12 agonist: inactive; ssDAF-12 act: inactive; Rev-erbA mod: inactive; DAX1 inh-1: inactive; hgDAF12 agonist: inactive; DAX1 inh-2: inactive

How did O=C(O)c1cc(=O)c2cc(Cl)ccc2o1 do in these assays?
hcDAF12 agonist: inactive; ssDAF-12 act: inactive; Rev-erbA mod: inactive; DAX1 inh-1: inactive; hgDAF12 agonist: inactive; DAX1 inh-2: inactive

What do the screens show for `COC(=O)[C@H](C(C)C)N1Cc2nnn(Cc3ccccc3)c2C=CS1(=O)=O`?
hcDAF12 agonist: inactive; ssDAF-12 act: inactive; Rev-erbA mod: inactive; hgDAF12 agonist: inactive; DAX1 inh-2: inactive

Results for O=C(Nc1ccc2sccc2c1)c1ccc(Cl)s1 ?
hcDAF12 agonist: 15; ssDAF-12 act: 1.4; Rev-erbA mod: inactive; DAX1 inh-1: inactive; hgDAF12 agonist: 21; DAX1 inh-2: 9.0; DAX1 inh confirm: 20; SF1 AF2mut Luc: 11; LXR ag: inactive; hcDAF12 ag: 12; hgDAF12 ag: 23; LXR ag 2: inactive

How did O=C(Nc1ccc2c(c1)CCC2)c1ccccc1F do in these assays?
hcDAF12 agonist: 15.2; ssDAF-12 act: inactive; Rev-erbA mod: inactive; DAX1 inh-1: inactive; hgDAF12 agonist: 20.0; DAX1 inh-2: 6.7; DAX1 inh confirm: 13.8; SF1 AF2mut Luc: 7.2; LXR ag: inactive; hcDAF12 ag: 11.6; hgDAF12 ag: 20.5; LXR ag 2: inactive

How did NC(=O)c1ccc(OCc2ccccc2)nc1 do in these assays?
hcDAF12 agonist: inactive; ssDAF-12 act: inactive; Rev-erbA mod: inactive; DAX1 inh-1: inactive; hgDAF12 agonist: 15; DAX1 inh-2: 5.0; DAX1 inh confirm: 5.8; SF1 AF2mut Luc: 3.3; hgDAF12 ag: 11; LXR ag 2: inactive

What do the screens show for `Nc1nc(-c2ccc3c(c2)NC(=O)CO3)cs1`?
hcDAF12 agonist: inactive; ssDAF-12 act: inactive; Rev-erbA mod: inactive; DAX1 inh-1: inactive; hgDAF12 agonist: inactive; DAX1 inh-2: inactive
